Source: PubChem BioAssay (Tox21)
Results filed as inconclusive are left out. Calls of active or inactive are those of the source. Unless noted, calls come from the whole dose curve; as a rule, active = well fitted curve in the direction sought with a large enough effect in the repeat runs; inconclusive = weak or mixed curves; inactive = no such curve, though single readings can be large; an effect the other way counts as inactive or inconclusive.

Tests used:
[1] = qHTS assay to identify small molecule HDAC inhibitors - cell viability counter screen (AID 1259365); note: series mostly up to about 92 µM; nearly all actives have a fitted effect of over 50% in size
How it was run: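 To flag cytotoxic hits, 1,500 wild-type HCT-116 cells per well, plated the day before, receive test compounds for 2hr at 37 C before CellTiter-Glo reagent and a luminescence read.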

[2] = qHTS assay to identify small molecule agonists of the sonic hedgehog signaling (Shh) pathway - cell viability counter screen (AID 1259366); note: nearly all actives have a fitted effect of over 50% in size
How it was run: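 Fluorescence from CellTiter-Fluor reports live cells in this counter screen. NIH/3T3-derived Gli1-Luc reporter cells receive test compounds for 24hr at 37C; reagent goes in at 23hr.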

[3] = qHTS assay to identify small molecule agonists of the sonic hedgehog signaling (Shh) pathway (AID 1259368; calls by dose curve;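 note: NIH/3T3-derived 3T3Gli1-Luc cells carrying a stable Gli1-driven firefly luciferase reporter; series mostly up to about 92 µM; nearly all actives have a fitted effect of over 15% in size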)
How it was run: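 NIH/3T3-derived 3T3Gli1-Luc cells with stably integrated Gli1-driven firefly luciferase, 2,000 cells/well, compounds added after 4 hr. Incubated 24 hr at 37C, 5% CO2; luminescence read after 30 min with luciferase reagent at room temperature.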

[4] = qHTS assay to identify small molecule antagonists of the sonic hedgehog signaling (Shh) pathway (AID 1259369; calls by dose curve; note: nearly all actives have a fitted effect of over 45% in size)
How it was run: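 NIH/3T3-derived Gli1-Luc reporter cells plated 4 h, dosed with compound, then stimulated with conditioned medium for 24 h at 37 C. Firefly luciferase luminescence read after 30 min with detection reagent at room temperature.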

[5] = qHTS assay to identify small molecule agonists of the androgen receptor (AR) signaling pathway in the presence of an antagonist - cell viability counter screen (AID 1259379);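 note: MDA-kb2 human breast cancer cells carrying an MMTV luciferase reporter; series mostly up to about 92 µM; nearly all actives have a fitted effect of over 25% in size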
How it was run: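 MDA-kb2 cells (MMTV-luciferase, AR/GR), 3,000/well, 5 h attachment, then 3.0 µM nilutamide (final) and compounds at 15 concentrations. Viability by CellTiter-Fluor fluorescence after 16 h at 37 °C, 0% CO2, in the reporter wells.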

[6] = molecular target: Androgen receptor (Homo sapiens) (UniProt P10275); test: qHTS assay to identify small molecule agonists of the androgen receptor (AR) signaling pathway in the presence of an antagonist (AID 1259381; calls by dose curve; note: nearly all actives have a fitted effect of over 15% in size)
How it was run: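 MDA-kb2 cells carrying MMTV-luciferase (AR/GR responsive), 3,000 cells/well, co-treated with 3.0 uM nilutamide final. Compounds at 15 concentrations, 16 hr at 37C without CO2. Luciferase luminescence read after 30 min with ONE-Glo.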

[7] = qHTS assay to identify small molecule antagonists of the estrogen receptor beta (ER-beta) signaling pathway - cell viability counter screen (AID 1259382);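 note: HEK293T cells carrying ER-beta-UAS-bla reporter stimulated with estradiol; series mostly up to about 92 µM; nearly all actives have a fitted effect of over 55% in size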
How it was run: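 ER-beta-UAS-bla HEK293T cells in 2% charcoal-stripped FBS medium, treated with compound plus 1 nM 17-beta-estradiol for 16 h at 37C. Viability read by CellTiter-Glo luminescence after 30 min at room temperature in the same wells.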

[8] = molecular target: Estrogen receptor (Homo sapiens) (UniProt P03372); test: qHTS assay to identify small molecule agonists of the estrogen receptor alpha (ER-alpha) signaling pathway in the presence of an antagonist (AID 1259383; calls by dose curve; note: top concentration of the series differs between compounds; nearly all actives have a fitted effect of over 15% in size)
How it was run: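 VM7Luc4E2 cells express endogenous full-length ER-alpha with an ERE-luciferase reporter and were hormone-deprived for 5 days. Compounds at 15 concentrations were added with 10.0nM ICI-182,780 for 22hr at 37C. Luminescence was read with ONE-Glo.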

[9] = qHTS assay to identify small molecule agonists or antagonists of the thyroid stimulating hormone receptor (TSHR) signaling pathway - wild type cell line counter screen (AID 1259384; calls by dose curve)
How it was run: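 Counter screen in untransfected Hek293: compounds (15-point titration, triplicate) plus phosphodiesterase inhibitor Ro20-1724 added after 18 h plating; 30 min RT. Intracellular cAMP via competitive d2/cryptate immunoassay, 1 h incubation.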

[10] = molecular target: Thyrotropin receptor (Homo sapiens) (UniProt P16473); test: qHTS assay to identify small molecule antagonists of the thyroid stimulating hormone receptor (TSHR) signaling pathway (AID 1259385; calls by dose curve; note: nearly all actives have a fitted effect of over 20% in size)
How it was run: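 Antagonist mode: compound-treated TSHR-expressing HEK293 cells were stimulated with 1.5 ng/mL TSH (final) in presence of Ro20-1724 for 30 min at RT. HTRF cAMP detection after 1 h; each compound tested at 15 concentrations, triplicate.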

[11] = qHTS assay to identify small molecule agonists of the estrogen receptor alpha (ER-alpha) signaling pathway in the presence of an antagonist - cell viability counter screen (AID 1259386);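 note: series mostly up to about 92 µM; cells exposed to compounds for 22 h at 37 °C before the viability read; nearly all actives have a fitted effect of over 30% in size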
How it was run: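 Cell viability in VM7Luc4E2 cells (endogenous full-length ER-alpha) measured by CellTiter-Fluor fluorescence in the same wells as the luciferase screen. Cells pre-cultured 5 days in charcoal-stripped serum, then treated 22 h with compounds at 15 concentrations plus 10.0nM ICI-182,780.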

[12] = qHTS assay to identify small molecule antagonists of the progesterone receptor (PR) signaling pathway - cell viability counter screen (AID 1346798); note: series mostly up to about 92 µM; nearly all actives have a fitted effect of over 50% in size
How it was run: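 Measures cytotoxicity in parallel with the PR antagonist reporter read: HEK293T PR-UAS-bla cells get compound and R5020 for 16 hr, and remaining viable cells are quantified by CellTiter-Glo luminescence.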

[13] = qHTS assay to identify small molecule agonists of the progesterone receptor (PR) signaling pathway - cell viability counter screen (AID 1346799; calls by dose curve; note: nearly all actives have a fitted effect of over 45% in size)
How it was run: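 Using the same plates as the PR reporter screen, HEK293T PR-UAS-bla cells received compounds for 16 hr at 37C and were then lysed with CellTiter-Glo; luminescence was read 30 min later at room temperature.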

[14] = qHTS assay to identify small molecule antagonists of the TGF-beta/Smad signaling pathway - cell viability counter screen (AID 1346824); note: nearly all actives have a fitted effect of over 50% in size
How it was run: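 Cytotoxicity counter-screen run in the same wells as the beta-lactamase Smad reporter read: CellTiter-Glo luminescence after 30 min at room temperature. HEK 293T SBE-bla cells had 5 hr compound exposure at 37 C with TGF-beta1 (0.25 ng/mL stock).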

[15] = qHTS assay to identify small molecule agonists of the estrogen receptor beta (ER-beta) signaling pathway - cell viability counter screen (AID 1259380); note: nearly all actives have a fitted effect of over 30% in size
How it was run: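 ER-beta-UAS-bla HEK293T cells in medium with 2% charcoal-stripped FBS, pre-incubated 6 hr, then treated 16 hr at 37C. Cytotoxicity read in the same wells by CellTiter-Glo luminescence after 30 min at room temperature.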

[16] = molecular target: Progesterone receptor (Homo sapiens) (UniProt P06401); test: qHTS assay to identify small molecule agonists of the progesterone receptor (PR) signaling pathway (AID 1346784; calls by dose curve; note: nearly all actives have a fitted effect of over 30% in size)
How it was run: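 Seed PR-UAS-bla HEK 293T cells (2% charcoal-stripped FBS), incubate 6 hr at 37C; add compounds in DMSO, 16 hr at 37C; add LiveBLAzer B/G substrate, 2 hr RT; read fluorescence intensity.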

[17] = molecular target: Progesterone receptor (Homo sapiens) (UniProt P06401); test: qHTS assay to identify small molecule antagonists of the progesterone receptor (PR) signaling pathway (AID 1346795; active = well fitted inhibition curve with a large enough effect in the signal ratio in the repeat runs, not every such curve was filed as active; the % refers to the signal ratio)
How it was run: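 Screening used a GripTite HEK293T line with PR-responsive UAS-beta-lactamase. Cells were challenged with compound in the presence of 1 nM R5020 final for 16 hr at 37C; B/G FRET substrate, 2 hr room temperature, fluorescence.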

[18] = molecular target: Estrogen receptor beta (Homo sapiens) (UniProt Q92731); test: qHTS assay to identify small molecule agonists of the estrogen receptor beta (ER-beta) signaling pathway (AID 1259377; active = well fitted activation curve with a large enough effect in the signal ratio in the repeat runs, not every such curve was filed as active; the % refers to the signal ratio)
How it was run: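 Screening used GripTite ER-beta-UAS-bla cells held in 2% charcoal-stripped FBS medium. After overnight (16 hr) compound incubation at 37C, beta-lactamase activity was detected with a FRET substrate by fluorescence.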

[19] = molecular target: Estrogen receptor beta (Homo sapiens) (UniProt Q92731); test: qHTS assay to identify small molecule antagonists of the estrogen receptor beta (ER-beta) signaling pathway (AID 1259378; active = well fitted inhibition curve with a large enough effect in the signal ratio in the repeat runs, not every such curve was filed as active; the % refers to the signal ratio)
How it was run: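 Antagonist mode: compounds added to beta-lactamase reporter HEK293T ER-beta-UAS cells stimulated with E2 (1nM final), 16 hr at 37C. LiveBLAzer B/G FRET substrate, 2 hours room temperature, fluorescence read-out.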

Measured: Potency

Estrogen receptor (Homo sapiens), sequence (P03372 whole entry, looked up): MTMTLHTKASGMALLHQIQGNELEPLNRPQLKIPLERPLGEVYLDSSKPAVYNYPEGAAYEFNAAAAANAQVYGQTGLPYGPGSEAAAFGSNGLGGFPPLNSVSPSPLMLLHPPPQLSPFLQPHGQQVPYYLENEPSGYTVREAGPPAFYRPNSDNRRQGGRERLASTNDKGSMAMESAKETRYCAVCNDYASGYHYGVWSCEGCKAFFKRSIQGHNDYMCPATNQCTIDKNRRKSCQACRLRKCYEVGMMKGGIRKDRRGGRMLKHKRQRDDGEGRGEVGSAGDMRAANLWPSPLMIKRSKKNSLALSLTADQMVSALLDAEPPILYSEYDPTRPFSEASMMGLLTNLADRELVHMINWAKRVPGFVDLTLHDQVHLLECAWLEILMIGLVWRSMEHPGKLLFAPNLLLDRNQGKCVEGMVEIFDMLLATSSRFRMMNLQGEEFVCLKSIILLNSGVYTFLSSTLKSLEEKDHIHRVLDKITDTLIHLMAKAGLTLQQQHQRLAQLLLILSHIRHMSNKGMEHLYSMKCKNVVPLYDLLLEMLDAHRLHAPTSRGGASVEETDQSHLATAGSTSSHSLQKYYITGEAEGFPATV
Androgen receptor (Homo sapiens), sequence (P10275 whole entry, looked up): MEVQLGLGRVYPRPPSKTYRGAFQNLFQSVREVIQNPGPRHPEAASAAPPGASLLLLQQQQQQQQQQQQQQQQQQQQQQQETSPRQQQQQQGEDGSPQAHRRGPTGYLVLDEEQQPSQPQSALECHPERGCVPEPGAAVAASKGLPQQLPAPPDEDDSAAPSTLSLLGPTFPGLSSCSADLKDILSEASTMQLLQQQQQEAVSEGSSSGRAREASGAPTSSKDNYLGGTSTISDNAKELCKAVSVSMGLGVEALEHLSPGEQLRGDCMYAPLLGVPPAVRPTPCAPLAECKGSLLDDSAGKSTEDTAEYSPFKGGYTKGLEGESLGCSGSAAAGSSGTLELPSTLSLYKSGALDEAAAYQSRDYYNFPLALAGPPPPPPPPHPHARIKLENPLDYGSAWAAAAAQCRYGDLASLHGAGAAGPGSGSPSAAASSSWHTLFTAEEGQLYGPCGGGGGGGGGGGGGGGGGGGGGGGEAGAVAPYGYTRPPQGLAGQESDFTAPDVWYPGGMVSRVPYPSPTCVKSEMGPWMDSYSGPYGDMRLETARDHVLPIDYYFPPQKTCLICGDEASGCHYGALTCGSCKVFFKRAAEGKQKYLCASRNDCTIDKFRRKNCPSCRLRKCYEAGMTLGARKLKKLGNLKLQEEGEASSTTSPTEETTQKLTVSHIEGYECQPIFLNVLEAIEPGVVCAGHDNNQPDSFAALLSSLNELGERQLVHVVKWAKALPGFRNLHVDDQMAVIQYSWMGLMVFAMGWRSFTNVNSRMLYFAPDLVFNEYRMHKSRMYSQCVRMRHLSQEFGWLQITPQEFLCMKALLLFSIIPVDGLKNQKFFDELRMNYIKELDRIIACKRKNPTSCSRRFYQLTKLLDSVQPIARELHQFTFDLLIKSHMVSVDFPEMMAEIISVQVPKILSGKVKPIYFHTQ
Thyrotropin receptor (Homo sapiens), sequence (P16473 whole entry, looked up): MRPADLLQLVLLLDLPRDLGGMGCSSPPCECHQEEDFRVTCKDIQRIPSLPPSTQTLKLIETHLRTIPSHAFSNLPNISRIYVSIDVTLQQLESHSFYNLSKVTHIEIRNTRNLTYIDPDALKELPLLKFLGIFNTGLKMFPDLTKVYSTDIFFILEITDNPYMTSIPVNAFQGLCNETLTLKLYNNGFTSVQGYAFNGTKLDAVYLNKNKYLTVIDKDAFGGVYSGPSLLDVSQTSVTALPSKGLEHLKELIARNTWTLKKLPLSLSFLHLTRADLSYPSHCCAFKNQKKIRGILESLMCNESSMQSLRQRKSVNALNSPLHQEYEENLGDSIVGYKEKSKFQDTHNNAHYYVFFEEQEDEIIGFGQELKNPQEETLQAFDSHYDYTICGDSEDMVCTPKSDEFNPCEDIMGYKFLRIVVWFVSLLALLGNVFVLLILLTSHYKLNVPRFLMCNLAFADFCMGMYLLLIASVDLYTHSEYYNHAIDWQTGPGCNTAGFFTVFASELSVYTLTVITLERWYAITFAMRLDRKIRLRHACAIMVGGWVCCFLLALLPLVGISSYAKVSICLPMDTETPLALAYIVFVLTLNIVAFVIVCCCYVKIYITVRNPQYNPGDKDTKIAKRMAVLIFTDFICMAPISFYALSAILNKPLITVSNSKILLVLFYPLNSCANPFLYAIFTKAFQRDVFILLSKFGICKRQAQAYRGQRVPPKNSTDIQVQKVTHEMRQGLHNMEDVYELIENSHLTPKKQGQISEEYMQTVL
Progesterone receptor (Homo sapiens), sequence (P06401 whole entry, looked up): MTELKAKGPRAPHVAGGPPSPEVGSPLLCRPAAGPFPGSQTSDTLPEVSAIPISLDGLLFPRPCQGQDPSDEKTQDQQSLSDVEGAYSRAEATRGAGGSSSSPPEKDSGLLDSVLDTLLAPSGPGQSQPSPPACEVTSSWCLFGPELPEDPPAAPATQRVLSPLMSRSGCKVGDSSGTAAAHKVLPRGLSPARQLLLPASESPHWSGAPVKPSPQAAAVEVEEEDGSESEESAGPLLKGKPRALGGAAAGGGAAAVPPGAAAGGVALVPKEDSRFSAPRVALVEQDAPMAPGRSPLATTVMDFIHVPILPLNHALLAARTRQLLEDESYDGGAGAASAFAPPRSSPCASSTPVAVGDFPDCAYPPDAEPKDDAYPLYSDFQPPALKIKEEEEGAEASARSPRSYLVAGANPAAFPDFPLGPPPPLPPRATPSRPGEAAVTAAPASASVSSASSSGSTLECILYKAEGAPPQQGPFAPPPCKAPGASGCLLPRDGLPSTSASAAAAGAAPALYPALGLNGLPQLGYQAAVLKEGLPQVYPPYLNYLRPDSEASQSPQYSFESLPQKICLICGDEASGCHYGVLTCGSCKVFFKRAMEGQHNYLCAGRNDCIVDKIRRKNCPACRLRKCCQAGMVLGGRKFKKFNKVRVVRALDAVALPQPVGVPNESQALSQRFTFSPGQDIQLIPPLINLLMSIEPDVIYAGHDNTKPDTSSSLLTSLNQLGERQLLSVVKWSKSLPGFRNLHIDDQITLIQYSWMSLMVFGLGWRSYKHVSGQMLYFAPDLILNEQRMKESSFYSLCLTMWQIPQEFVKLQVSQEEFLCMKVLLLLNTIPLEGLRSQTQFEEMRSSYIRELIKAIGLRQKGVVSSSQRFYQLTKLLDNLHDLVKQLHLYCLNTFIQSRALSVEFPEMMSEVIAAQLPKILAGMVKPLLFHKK
Estrogen receptor beta (Homo sapiens), sequence (Q92731 whole entry, looked up): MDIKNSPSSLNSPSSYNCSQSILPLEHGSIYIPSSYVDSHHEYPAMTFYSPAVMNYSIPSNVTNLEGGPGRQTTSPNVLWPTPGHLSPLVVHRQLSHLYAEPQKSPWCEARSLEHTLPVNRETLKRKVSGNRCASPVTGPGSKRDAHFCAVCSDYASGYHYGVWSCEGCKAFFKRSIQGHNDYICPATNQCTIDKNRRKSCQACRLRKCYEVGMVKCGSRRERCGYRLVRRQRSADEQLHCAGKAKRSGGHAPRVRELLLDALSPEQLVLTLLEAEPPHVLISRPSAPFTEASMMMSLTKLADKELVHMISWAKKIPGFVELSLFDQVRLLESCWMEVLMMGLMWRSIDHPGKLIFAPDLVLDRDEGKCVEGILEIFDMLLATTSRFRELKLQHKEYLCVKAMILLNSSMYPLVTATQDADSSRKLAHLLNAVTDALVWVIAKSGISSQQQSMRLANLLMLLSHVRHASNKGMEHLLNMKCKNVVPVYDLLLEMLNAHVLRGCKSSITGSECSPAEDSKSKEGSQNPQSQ

CC/C=C\CCOC(=O)c1ccccc1
not listed: [15] | [16] | [17] | [18] | [19]
inactive: all other assays above

CCOC(=O)COc1ccc2c(C)c(CCN(CC)CC)c(=O)oc2c1Cl
not listed: [6] | [9] | [10] | [12] | [18] | [19]
inactive: all other assays above

COC(=O)C(c1ccccc1Cl)N1CCc2sccc2C1 (configuration not stated)
not listed: [6] | [8] | [16] | [17] | [18] | [19]
inactive: all other assays above

NNC(=O)OCc1ccccc1
not listed: [15]
inactive: all other assays above

CC(=O)c1ccc(O)c(C(N)=O)c1
not listed: [8] | [16] | [17]
inactive: all other assays above

C=CCN(CC=C)CC=C
not listed: [6] | [7] | [8] | [17]
inactive: all other assays above

CC(C)C[P+](C)(CC(C)C)CC(C)C
not listed: [4] | [6] | [16] | [17] | [18]
inactive: all other assays above

CC(=O)OC1CCC(C(C)(C)C)CC1 (configuration not stated)
not listed: [17] | [18] | [19]
inactive: all other assays above

CCCCCCCCCCCCCCCC/C=C/C1CC(=O)OC1=O (configuration not stated)
not listed: [4] | [6] | [8] | [15] | [16] | [17] | [18]
inactive: all other assays above

O=Cc1ccccc1S(=O)(=O)O
not listed: [6] | [8] | [13]
inactive: all other assays above
